Source: PubChem BioAssay
D1 ag – activates the human D1 dopamine receptor; HEK293 T-REx D1 cells, calcium flux, agonist mode; AID 504660; activation, % at 2 µM; P21728; 360,000 compounds, 1% hits; in the data active = activation above about 30%; also: 0% is about no effect
Target sequence (P21728 whole entry, looked up): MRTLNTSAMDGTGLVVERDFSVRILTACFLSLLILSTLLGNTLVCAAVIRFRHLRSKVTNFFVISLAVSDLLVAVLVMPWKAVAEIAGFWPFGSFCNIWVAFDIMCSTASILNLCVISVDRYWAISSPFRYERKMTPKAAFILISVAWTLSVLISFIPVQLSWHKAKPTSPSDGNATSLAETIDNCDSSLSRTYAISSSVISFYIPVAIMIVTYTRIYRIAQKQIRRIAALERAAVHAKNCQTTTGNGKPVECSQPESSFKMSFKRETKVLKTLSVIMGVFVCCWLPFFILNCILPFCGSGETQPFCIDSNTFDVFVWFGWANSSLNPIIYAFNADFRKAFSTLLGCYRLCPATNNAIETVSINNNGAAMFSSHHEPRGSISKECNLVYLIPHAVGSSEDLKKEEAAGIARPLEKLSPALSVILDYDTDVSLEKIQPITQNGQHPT
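Agonism was scored from calcium flux recorded over 180 s (1 read/s) after pintool compound addition, following a 10-cycle baseline. Cells were inducible force-coupled HEK293 TREx D1, plated overnight at 30 C and loaded with no-wash calcium dye.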
D3 antag – blocks the human D3 dopamine receptor; P35462; D3R cells, DiscoveRx beta-arrestin luminescence, antagonist mode; stronger effect = lower value; max response, negative = inhibition, %; 360,000 compounds, 2.5% hits; AID 652054; in the data active = max response below about -50%; inconclusive = no clear call, values can overlap the other calls; also: % is scaled to controls: 0 for no effect and ±100 for the full control effect
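Cells expressing the human receptor were seeded at 1500 cells/well, incubated overnight at 37 degrees C in 5% CO2, then exposed to library compounds with dopamine controls for 90 minutes at 37 degrees C before luminescent detection.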
D1 potentiator – potentiators of human D1 dopamine receptor; HEK293 TREx D1 cells, calcium flux, dopamine EC20 potentiation; potentiation, % at 10 µM; 360,000 compounds, 0.036% hits; AID 504651; in the data active = potentiation above about 30%; also: 0% is about no effect
D3 ag – activates the human D3 dopamine receptor | P35462 | D3R DiscoveRx beta-arrestin cells, luminescence, 90 min | max activation, % | 410,000 compounds, 0.58% hits | AID 652048; in the data active = max activation above about 30%; also: 0% is about no effect
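Agonist-mode cell screen: cells plated at 1500/well and incubated overnight at 37 °C, then exposed to library compounds for 90 min at 37 °C. Detection reagent was added for 30–60 min at room temperature, and luminescence was read.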
D1 antagonist – human D1 dopamine receptor antagonism | HEK293 TREx D1 cells, calcium flux, dopamine EC80; stronger effect = lower value | activity change, negative = inhibition, % at 10 µM | 360,000 compounds, 3.2% hits | AID 504652; in the data active = activity change below about -30%; also: % is scaled to controls: 0 for no effect and ±100 for the full control effect
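Using tetracycline-induced force-coupled D1 Hek293 cells and a calcium dye, signals were followed for 180 s after compound, then for 180 s after EC80 dopamine, to detect inhibitors.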
Active calls of the source: *. A selection: hits, their analogues and other compounds. The true share with any hit is near 6.1%.

How did c1ccc(-c2csc(Nc3ccccn3)n2)cc1 do in these assays?
D1 ag: 4; D3 antag: -6; D1 potentiator: -3; D3 ag: 3; D1 antagonist: -19

Results for CCOc1ccc(N(CC)C(=O)c2cc3c(s2)-c2ccc(Cl)cc2SC3)cc1 ?
D1 ag: 3; D1 potentiator: -3; D3 ag: -2; D1 antagonist: 3

What do the screens show for `CC(=O)N(/N=C1\Sc2ccccc2C1=O)c1ccccc1`?
D1 ag: 5; D3 antag: -59*; D1 potentiator: -7; D3 ag: -2; D1 antagonist: -44*

What do the screens show for `O=C(c1ccccc1F)N1CCN(Cc2ccccc2F)CC1`?
D1 ag: -2; D3 antag: -57*; D1 potentiator: -1; D3 ag: -12; D1 antagonist: 13

Results for Cc1cccc(N2CCN(Cc3nc(-c4ccc(F)cc4F)oc3C)CC2)n1 ?
D1 ag: 9; D3 antag: -86*; D1 potentiator: -6; D3 ag: -16; D1 antagonist: 5

Results for COc1nccnc1NS(=O)(=O)c1ccc(NC(=S)NC(=O)c2ccccc2)cc1 ?
D1 ag: 0; D3 antag: inconclusive; D1 potentiator: -1; D3 ag: -5; D1 antagonist: 6

Results for COc1ccc(C2=NN(CCC(=O)NC3CCCCCC3)C(=O)CC2)cc1 ?
D1 ag: 1; D3 antag: -3; D1 potentiator: -3; D3 ag: -2; D1 antagonist: -33*

What do the screens show for `COc1ccc(C(=O)N2CCC(C(=O)NCc3ccccn3)CC2)cc1`?
D1 ag: 4; D3 antag: 10; D1 potentiator: -12; D3 ag: 4; D1 antagonist: -31*

Results for COc1ccc(OC)c(CCNC(=O)c2cc3cccc4c3n2CC(C)S4)c1 (centres undefined) ?
D1 ag: 0; D1 potentiator: 1; D3 ag: 6; D1 antagonist: -1

How did O=C(NC1CCCCC1)c1ccc(-n2cnnn2)cc1 do in these assays?
D1 ag: 2; D3 antag: 1; D1 potentiator: 3; D3 ag: -3; D1 antagonist: -4

What do the screens show for `Cc1ccc(NC(=O)Nc2ccc3snnc3c2)cc1C`?
D1 ag: 30; D1 potentiator: -3; D3 ag: 1; D1 antagonist: -29

Results for O=C(COc1ccc(S(=O)(=O)N2CCCCC2)cc1)NCc1cccnc1 ?
D1 ag: 1; D3 antag: 13; D1 potentiator: -5; D3 ag: 36*; D1 antagonist: 10

Results for Cc1ccc(C)c(S(=O)(=O)NCc2ccc(C(=O)N3CCOCC3)cc2)c1 ?
D1 ag: 0; D3 antag: -9; D1 potentiator: 7; D3 ag: -7; D1 antagonist: -20

What do the screens show for `COc1ccc(-c2noc(CCC(=O)N3CCN(c4cccc(Cl)c4)CC3)n2)cc1`?
D3 antag: 53; D3 ag: 14

What do the screens show for `C=CCOc1cccc(CNCc2ccncc2)c1`?
D1 ag: 12; D3 antag: 3; D1 potentiator: -7; D3 ag: -5; D1 antagonist: -35*

What do the screens show for `COc1ccc(NS(=O)(=O)c2cccc(C(=O)N3CCN(S(=O)(=O)c4ccccc4)CC3)c2)cc1`?
D3 antag: 5; D3 ag: -10

Results for Cc1c(C(=O)O)c(O)cc2c1C(=O)c1c(O)c([C@@H]3O[C@H](CO)[C@@H](O)[C@H](O)[C@H]3O)c(O)c(O)c1C2=O ?
D3 antag: -84*; D3 ag: -13

What do the screens show for `Cn1c(C(=O)NCCN2CCCCCC2)cc2c(=O)n(C)c3ccccc3c21`?
D1 ag: 3; D3 antag: -2; D1 potentiator: -1; D3 ag: -10; D1 antagonist: 3

Results for COc1ccc(O)c(-c2[nH]ncc2C(=O)c2ccccc2)c1 ?
D1 ag: 4; D3 antag: -57*; D1 potentiator: -4; D3 ag: -6; D1 antagonist: -14

Results for CCOC(=O)c1ccc2c(c1)nc(SCC(=O)c1ccco1)n2CC ?
D1 ag: 0; D3 antag: 27; D1 potentiator: -2; D3 ag: 0; D1 antagonist: -34*

Results for COc1ccc(OC)c(CCNC(=O)c2cc3c(-c4ccccc4F)nn(C)c3s2)c1 ?
D1 ag: 8; D1 potentiator: -3; D3 ag: 16; D1 antagonist: -19

Results for Cc1ccc(-n2c(=O)[nH]c3cc(C(=O)NC4CCN(Cc5ccccc5)CC4)ccc3c2=O)cc1 ?
D1 ag: 2; D3 antag: -93*; D1 potentiator: -12; D3 ag: -7; D1 antagonist: 2

What do the screens show for `COc1ccc(CN2CCN(c3ccccc3OC)CC2)cc1OC`?
D1 ag: -1; D3 antag: -77*; D1 potentiator: -7; D3 ag: -31; D1 antagonist: 15

Results for COc1ccccc1C(=O)NC(=O)COC(=O)c1ccc(Cl)nc1 ?
D1 ag: 1; D3 antag: 5; D1 potentiator: -1; D3 ag: 7; D1 antagonist: -2

Results for Cc1noc(NS(=O)(=O)c2ccc(NC(=O)c3ccc(Br)cc3)cc2)c1C ?
D1 ag: 1; D1 potentiator: -1; D3 ag: 3; D1 antagonist: 14

How did CCCn1nnc(NC(=O)/C=C/c2ccc(C(C)C)cc2)n1 do in these assays?
D1 ag: 38*; D3 antag: -17; D1 potentiator: -9; D3 ag: -4; D1 antagonist: -19

Results for Cc1ccc(NC(=O)CN2C(=O)COc3ccc(S(=O)(=O)N4CCCC4)cc32)c(C)c1 ?
D1 ag: 2; D3 antag: -13; D1 potentiator: -10; D3 ag: -3; D1 antagonist: -47*

Results for COc1cccc(CNC(=O)C2CCN(C(=O)c3sccc3-n3cccc3)CC2)c1 ?
D1 ag: 0; D1 potentiator: -4; D3 ag: 7; D1 antagonist: 19

What do the screens show for `Cc1cccc(C(=O)NC2CCN(C#N)CC2)c1`?
D1 ag: -1; D1 potentiator: 2; D1 antagonist: -15

Results for Cc1ccc(S(=O)(=O)NC(=O)c2ccc(Br)o2)cc1 ?
D1 ag: -1; D3 antag: 8; D1 potentiator: -6; D3 ag: 54*; D1 antagonist: -13

How did CCN1CCN(c2cc(C)c3cc(NC(=O)c4ccccc4F)ccc3n2)CC1 do in these assays?
D1 ag: -1; D1 potentiator: 0; D3 ag: -10; D1 antagonist: -5
